The sample as a whole holds a higher share of hits than the screen did.
FH mod: Identification of activators of human fumarate hydratase by quantitative high-throughput screening. FH coupled MDH/diaphorase resazurin fluorescence, 15 min. AID 1347055, 2019. Potency, µM (top dose mostly 79.9 µM), hits mostly inhibitors. Fumarate hydratase, mitochondrial (Homo sapiens), P07954. actives 0.22% (n = 54,000); further: the screen sought activators but most active calls are inhibition curves; nearly all actives have a fitted effect of over 45% in size
Target sequence (P07954 whole entry, looked up): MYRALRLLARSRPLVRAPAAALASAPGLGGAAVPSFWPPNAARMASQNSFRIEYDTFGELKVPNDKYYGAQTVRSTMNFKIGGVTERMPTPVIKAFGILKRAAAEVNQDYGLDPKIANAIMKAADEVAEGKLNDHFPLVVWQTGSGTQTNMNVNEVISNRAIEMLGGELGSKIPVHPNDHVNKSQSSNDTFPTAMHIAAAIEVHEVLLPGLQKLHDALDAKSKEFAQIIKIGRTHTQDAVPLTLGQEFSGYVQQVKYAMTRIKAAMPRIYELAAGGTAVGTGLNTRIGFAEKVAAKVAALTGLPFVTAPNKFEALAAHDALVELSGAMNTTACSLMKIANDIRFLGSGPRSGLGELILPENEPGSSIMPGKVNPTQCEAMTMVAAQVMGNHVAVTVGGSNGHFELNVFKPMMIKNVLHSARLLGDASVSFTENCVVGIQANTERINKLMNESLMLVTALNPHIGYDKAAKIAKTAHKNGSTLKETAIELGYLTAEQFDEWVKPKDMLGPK
NTMT1 inh: inhibitors of human N-terminal methyltransferase NTMT1; NTMT1 MTase-Glo SAH luminescence, purified enzyme; Potency, µM (doses to about 114 µM), hits mostly inhibitors; actives 2.5% (n = 59,000); AID 1645870; further: nearly all actives have a fitted effect of over 65% in size
Target sequence (Q9BV86 whole entry, looked up): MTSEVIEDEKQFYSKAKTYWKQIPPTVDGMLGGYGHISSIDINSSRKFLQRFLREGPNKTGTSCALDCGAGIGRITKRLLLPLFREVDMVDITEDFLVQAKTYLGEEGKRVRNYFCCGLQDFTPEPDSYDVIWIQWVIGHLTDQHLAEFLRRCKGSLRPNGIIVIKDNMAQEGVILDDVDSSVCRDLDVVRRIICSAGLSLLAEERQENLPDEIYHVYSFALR
p53null 39C kill: p53 null cell cytotoxicity, nonpermissive temperature | Potency, µM (top dose mostly 46.1 µM), usual class: cytotoxic | AID 904 | actives 0.97% (n = 55,000) | H1299 p53-null (neo) cells, 39C, ATPlite viability, 24 h; further: nearly all actives have a fitted effect of over 50% in size
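Luminescent ATP signal reported cell survival after H1299 lines (neo, p53 null; or p53 A138V) received up to 46 uM compound and 24 hr incubation at 39C.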
p53null 32C tox: p53 null cell cytotoxicity, permissive temperature; H1299-neo p53 null cells, ATP luminescence, 24 h, 32C; Potency, µM (doses to about 46.1 µM), usual class: cytotoxic; actives 0.62% (n = 55,000); AID 903; further: nearly all actives have a fitted effect of over 55% in size
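AC50 values derive from Hill modelling of qHTS concentration-response data (up to 46 uM) in H1299-neo cells. Cells were treated 24 h at 32C following overnight attachment at 37C; viability was read as cellular ATP.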
SKOV3 invasion: blocks SKOV3ip1 adhesion and invasion in omental model; SKOV3ip1-GFP adhesion/invasion on 3D omental model, fluorescence; Potency, µM (highest dose often 45.8 µM), usual class: inhibitors; actives 0.1% (n = 46,000); further: nearly all actives have a fitted effect of over 65% in size
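A 3D layer of primary human omental fibroblasts, mesothelial cells, fibronectin and collagen I, grown 48 hr, received SKOV3ip1-GFP cells in serum-free medium plus compounds at 0.36-46 umol/L. After 2 hr RT and 16 hr 37 C, fixed adherent GFP cells were counted; normalized to DMSO and tomatine.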
Numbers stand for hits; . = inactive; ? = inconclusive; / = not tested or not shown; ! = not active in a repeat; [ ] = dose if it differs, or a comment. The call rests on the fitted dose curve; in most records, active means well fitted curve in the direction sought with a large enough effect; inconclusive means small, poorly fitted or top-dose-only effect, or another doubt; inactive means no such curve, though single readings can be large; an effect the other way counts as inactive or inconclusive.

SMILES	FH mod	NTMT1 inh	p53null 39C kill	p53null 32C tox	SKOV3 invasion
c1ccc(N2CCNCC2)cc1	.	.	/	/	/
C=C(C)[C@@H]1CCC(C)=C[C@H]1c1c(O)cc(CCCCC)cc1O	?	.	/	/	/
CC(=O)N1N=C(c2ccc(N)cc2)c2cc3c(cc2C[C@H]1C)OCO3	.	.	/	/	/
CCOc1ccc(CCNC(=O)c2cc3ccncc3n2Cc2cccc(C)c2)cc1OCC	/	.	/	/	/
Nc1ccc(N=Nc2ccccc2)cc1	?	126µM	/	/	/
COc1ccccc1CN[C@H]1C2CCN(CC2)[C@H]1C(c1ccccc1)c1ccccc1	.	.	/	/	/
C=CC[C@]1(O)CC[C@H]2[C@@H]3CCC4=CC(=O)CCC4=C3C=C[C@@]21C	.	22µM	/	/	/
O=S(=O)(O)C(F)(F)C(F)(F)C(F)(F)C(F)(F)C(F)(F)C(F)(F)C(F)(F)C(F)(F)F	?	22µM	/	/	/
Cc1cccc(C)c1OP(=O)(OCc1c(-c2ccccc2)no[n+]1[O-])Oc1c(C)cccc1C	/	.	/	/	/
NC(=O)CI	25µM	/	/	/	/
OCc1nnc2n1-c1ccc(Cl)cc1C(c1ccccc1Cl)=NC2	.	.	/	/	/
CCN(CC)C(C)C(=O)c1ccccc1 (centres undefined)	.	.	/	/	/
c1ccc(CN2CCNCC2)cc1	.	100µM	/	/	/
CC[n+]1c(-c2ccccc2)c2cc(N)ccc2c2ccc(N)cc21	.	28µM	/	/	/
CC(C)(O)C=CC(=O)[C@](C)(O)[C@H]1[C@H](O)C[C@]2(C)[C@@H]3CC=C4[C@@H](C=C(O)C(=O)C4(C)C)[C@]3(C)C(=O)C[C@@]12C	.	.	/	/	1µM
Cc1ccc2oc(=O)c(-c3nc4ccc(C)cc4[nH]3)cc2c1	.	.	20µM	.	.
CO/C1=C/C(C)=C\[C@@H](C)[C@@H](O)[C@@H](C)C/C(C)=C\C=C/[C@H](OC)[C@@H]([C@@H](C)[C@@H](O)[C@H](C)[C@@]2(O)C[C@@H](O)[C@H](C)[C@@H](C(C)C)O2)OC1=O	/	.	/	/	/
CCOC(=O)c1ccc(N2C(=O)c3n[nH]c(-c4cccs4)c3C2c2ccc(Cl)cc2Cl)cc1 (centres undefined)	.	.	18µM	?	.
Cc1[nH]nc2ccc(-c3cncc(OC[C@@H](N)Cc4c[nH]c5ccccc45)c3)cc12	.	40µM!	/	/	.
C/C=C(\C)C(=O)OC1CC2C(CC=C3CC(OC4CC(OC)C(OC5CC(OC)C(OC6CC(OC)C(OC7CC(OC)C(O)C(C)O7)C(C)O6)C(C)O5)C(C)O4)CCC32C)C2(O)CCC(C(C)=O)C12C (centres undefined)	.	.[12.6 µM]	/	/	/
CN(C)[C@@H]1C(=O)C(C(N)=O)=C(O)[C@@]2(O)C(=O)C3=C(O)c4c(O)cccc4[C@@](C)(O)[C@H]3[C@H](O)[C@@H]12	.	79µM	/	/	.
C[C@H]1[C@H](O)[C@@H](C)/C=C/C=C/CC/C=C/C=C/C=C/C=C/[C@H](O[C@@H]2O[C@H](C)[C@@H](O)[C@H](N)[C@@H]2O)C[C@@H]2O[C@](O)(C[C@@H](O)[C@H](O)CC[C@@H](O)C[C@@H](O)C[C@@H](O)CC(=O)O[C@H]1C)C[C@H](O)[C@H]2C(=O)O	/	.	/	/	/
C[C@H](N)C(=O)c1ccccc1	.	112µM	/	/	/
CC1=C(O)C(=O)C=C2C1=CC=C1[C@@]2(C)CC[C@@]2(C)[C@@H]3C[C@](C)(C(=O)O)CC[C@]3(C)CC[C@]12C	?	16µM!	/	/	4.2µM
CC(C)(C)[C@]1(O)C[C@@H]2OC(=O)C[C@@]23C(=O)O[C@@H]2OC(=O)[C@@H](O)[C@]213	.	.	/	/	/
SMILES	FH mod	NTMT1 inh	p53null 39C kill	p53null 32C tox	SKOV3 invasion
Cc1cccn2c(=O)cc(COc3cccc(NC(=O)COc4ccc(F)cc4)c3)nc12	.	?	13µM	13µM	.
O=C(O)C(=O)c1cn(Cc2ccccc2)c2ccc(-c3ccc(OC(F)(F)F)cc3)cc12	.	40µM!	/	/	.
CCOc1ccc(CCNC(=O)c2cc3ccccc3n2Cc2ccccn2)cc1OCC	/	.	/	/	/
COc1ccc2nc(N3CCN(C(=O)CS(=O)(=O)c4ccc(C)cc4)CC3)sc2c1	.	.	.	10µM	.
CCN(CC)C(=O)[C@@H]1C=C2c3cccc4[nH]cc(c34)C[C@H]2N(C)C1	.	56µM	/	/	/
C/C=C1/CN2CC[C@]34C(=Nc5ccccc53)[C@@H]2C[C@@H]1[C@H]4C(=O)OC	.	.	/	/	/
COC(=O)[C@]12CCC(C)(C)C[C@H]1[C@H]1C(=O)C=C3[C@@]4(C)C=C(C#N)C(=O)C(C)(C)[C@@H]4CC[C@@]3(C)[C@]1(C)CC2	/	.	/	/	/
O=P1(N(CCCl)CCCl)NCCCO1 (centres undefined)	.	35µM!	/	/	.
COC(=O)[C@]12CCC(C)(C)C[C@@H]1[C@@H]1C(=O)C=C3[C@@]4(C)C=C(C#N)C(=O)C(C)(C)[C@@H]4CC[C@@]3(C)[C@]1(C)CC2	.	.	/	/	2.3µM
CC(=O)[O][Hg][c]1ccccc1	.	2.8µM	/	/	/
OCCCCC#Cc1cncc(OC[C@@H]2CCN2)c1	.	.	/	/	/
C[N+](C)(C)CCOC(=O)C(O)(c1ccccc1)c1ccccc1	.	16µM	/	/	/
CCOC(=O)c1ccc(N2C(=O)c3n[nH]c(-c4cccs4)c3C2c2ccc(C(C)(C)C)cc2)cc1 (centres undefined)	?	.	?	.	.
CC(C)(O)/C=C/C(=O)[C@](C)(O)[C@H]1[C@H](O)C[C@@]2(C)[C@@H]3CC=C4[C@@H](C=C(O)C(=O)C4(C)C)[C@]3(C)C(=O)C[C@]12C	.[13.5 µM]	.	/	/	/
CCOC(=O)CC(SP(=S)(OC)OC)C(=O)OCC (centres undefined)	.	32µM!	/	/	/
C=C[C@H]1CN2CCC1C[C@H]2[C@H](O)c1ccnc2ccccc12 (some centres undefined)	.	.	/	/	/
CCOc1ccc(CCNC(=O)c2cc3cccnc3n2Cc2cccc(C)n2)cc1OCC	/	.	/	/	/
COC(=O)C12C(=O)C(C)(O)C(=O)C1(C)C(C)=CC1C34CCC(OC3=O)C(C)(C)C4CCC12C (centres undefined)	.	.	/	/	/
C[C@@H]1[C@H](O)[C@@H](C)/C=C/C=C/CC/C=C/C=C/C=C/C=C/[C@H](O[C@H]2O[C@@H](C)[C@H](O)[C@@H](N)[C@H]2O)C[C@@H]2O[C@](O)(C[C@@H](O)[C@H](O)CC[C@@H](O)C[C@@H](O)C[C@@H](O)CC(=O)O[C@H]1C)C[C@H](O)[C@H]2C(=O)O	.	.	/	/	/
CC(=O)OC[C@H]1O[C@@H]([S-])[C@H](OC(C)=O)[C@@H](OC(C)=O)[C@@H]1OC(C)=O.CC[PH+](CC)CC.[Au]	/	10µM	/	/	/
COC(=O)CC1CC2(C(=O)c3c(O)cccc3C2(O)C(=O)OC)C(C)O1 (centres undefined)	.	.	/	/	/
CCCN(CCC)CCc1ccc(OC)c(OCCc2ccccc2)c1	.	.	/	/	/
CC(C)[C@H]1OC(=O)[C@H](Cc2ccccc2)N(C)C(=O)[C@@H](C(C)C)OC(=O)[C@H](Cc2ccccc2)N(C)C(=O)[C@@H](C(C)C)OC(=O)[C@H](Cc2ccccc2)N(C)C1=O	.	.[12.6 µM]	/	/	/
O=C(O)COc1ccccc1	.	.	/	/	/
CC(C)[N+](C)(CCC(C(N)=O)(c1ccccc1)c1ccccc1)C(C)C	.	40µM	/	/	/
C[C@]12CC[C@H]3[C@@H](CCC4=CC(=O)CC[C@@H]43)[C@@H]1CC[C@@H]2OC(=O)CCc1ccco1	.	25µM	/	/	/
NCCc1cc(O)c(O)cc1O	.	28µM	/	/	/
